The campaign covered roughly 220,000 compounds. About 2,000 (0.91%) were called active. Another 2% or so got no clear call; they are omitted. Only a sample is shown. Entries with a potency or affinity are not part of this list. Unmarked numbers belong to inactive results. Cut-off read from the data, not from the text of the source: inconclusive = inhibition above about 80% without an active follow-up result; inactive = below that; test concentration not stated here.
Assay: M. tuberculosis H37Rv growth inhibitors, H37Rv strain (AID 1626);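 note: bacteria incubated seven days before Alamar blue readout; 0% = bacteria only wells and 100% = bacteria with antibiotic wells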
Conditions: hits give high values, concentration not given here

SMILES	inhibition [%]
Cc1ccccc1NC(=O)Cc1nnc(SCc2ccc(Cl)c(Cl)c2)n1C	-3.35
COc1cccc(C(=O)NNC(=S)NC2CCCCC2)c1	4.93
CCCn1c(SCC(=O)Nc2ccccc2C(=O)OC)nc2c1c(=O)n(C)c(=O)n2C	0.72
O=C(CCl)NCc1c(Cl)cccc1-n1cccc1	-3.53
COCCOC(=O)c1c(NC(=O)CN2c3ccccc3CC2C)sc(C(N)=O)c1C (stereo unspecified)	6.79
O=C(COC(=O)c1cccc(Cl)c1Cl)NCCN1C(=O)CSC1=O	-1.16
O=S(=O)(c1cc(Cl)ccc1Br)N1CCCCC1	3.97
CCOC(=O)N1CCC(Nc2nc3ccccc3n3cnnc23)CC1	4.5
Cc1ccc(NC(=O)C[n+]2cc(-c3ccc(C)cc3)n3c2CCC3)cc1	0.55
O=C(C[n+]1cc(-c2ccccc2)n2c1CCC2)Nc1nc(-c2ccccc2)cs1	77.8
Cc1ccc(-c2c[n+](CC(=O)Nc3c(C)cccc3C)c3n2CCC3)cc1	-1.5
Cc1ccc(-c2csc(NC(=O)C[n+]3cc(-c4ccccc4)n4c3CCC4)n2)cc1	75.7
CC(C)(CO)NCc1ccc(Br)cc1	1.99
C/C(=N/NC(=O)CN1CCN(Cc2ccccc2Cl)CC1)c1ccco1	-5.99
CNC(=O)COC(=O)/C=C/c1ccco1	-4.68
COC(=O)C1CC(=O)N(Cc2ccccc2)C1 (stereo unspecified)	-1.62
COc1ccc(C2C(C(=O)OCC(=O)NC(C)(C)C)CCC(=O)N2c2ccc(C)cc2)cc1OC (stereo unspecified)	70.3
CCOC(=O)c1c(NC(=O)C(=O)N/N=C/c2ccc(OCC)cc2)sc2c1CCCCC2	2.16
O=C(Cc1sc(-c2ccccc2Cl)nc1-c1ccccc1)Nc1ccc(F)cc1	-0.94
CC(C)CCN1C(=O)c2ccc(C(=O)NCc3ccco3)cc2C1=O	4.17
COc1ccc(C2NCCc3c2[nH]c2ccccc32)cc1CN1CCc2cc(OC)c(OC)cc2C1C (stereo unspecified)	4.52
COc1cc(C2NCCc3c2[nH]c2ccccc32)ccc1OC(C)C (stereo unspecified)	1.05
Cc1ccc(N(CC(=O)NCCSc2nc3ccccc3s2)S(=O)(=O)c2ccccc2)c(C)c1	9.8
COC(=O)c1ccc(/C=C(\C#N)c2nc3ccccc3s2)cc1	3.69

SMILES	inhibition [%]
Cc1ccc(S(=O)(=O)Nc2cccc3cccnc23)cc1	-2.94
CNC(=O)Nc1cccc2cccnc12	-8.8
CN(CCc1ccccn1)C(=S)Nc1ccc(Cl)c(Cl)c1	3.62
COc1ccc(NS(=O)(=O)c2cnc[nH]2)cc1	5.45
Cc1[nH]n(-c2ccccc2)c(=O)c1C(=O)c1ccc(Cl)cc1	-3.87
Cc1[nH]n(-c2ccccc2)c(=O)c1C(=O)c1ccccc1	-0.23
CCn1c(=O)c(=O)[nH]c2cc(C(=O)N3CCN(c4ccccc4F)CC3)ccc21	7.44
Nc1ccc(C(=O)OCC(=O)N2c3ccccc3Sc3ccccc32)cc1[N+](=O)[O-]	-1.19
Cc1ccc(N=Cc2c(O)n(-c3nccs3)c(=O)c3ccccc23)cc1	-4.95
Cc1cccc(C)c1N=Cc1c(O)n(-c2nccs2)c(=O)c2ccccc12	2.79
Cc1cc(C(=O)N/N=C/c2ccc(-c3ccc(C)c(Cl)c3)o2)n[nH]1	56.6
Clc1ccc(Cl)c(-c2ccc(/C=N/c3ncn[nH]3)o2)c1	6.69
COc1cccc(CN(C)Cc2nc3cc(C(F)(F)F)ccc3c(=O)[nH]2)c1	4.79
CSc1ccc(CN(C)Cc2nc3cc(C(F)(F)F)ccc3c(=O)[nH]2)cc1	91.3
CC(C)C(=O)NNC(=O)c1c(O)c2ccccc2[nH]c1=O	-10.7
Cc1cc(C)n(-c2ncc3c(n2)N(CCO)CCOC3=O)n1	10.4
O=C(/C=C/c1ccccc1Cl)c1cccnc1	-7.55
O=C(/C=C/c1cccc(O)c1)c1cccnc1	53.2
O=C(/C=C/c1ccc([N+](=O)[O-])cc1)c1cccnc1	11.1
O=C(/C=C/c1cccnc1)c1ccc(O)cc1	-0.25
N#Cc1ccc(/C=C/C(=O)O)cc1	-0.8
CN(C)c1ccc(/C=C/C(=O)c2cccnc2)cc1	3.22
O=C(/C=C/c1ccccc1)c1ccccc1	10.5
CCN(CC)c1ccc(/C=C/C(=O)c2cccnc2)cc1	16.5

SMILES	inhibition [%]
CC(C)(C)CC(C)(C)NC(=S)NC1CCN(Cc2ccccc2)CC1	-15.9
Cc1ccc(NC(=S)Nc2cccc(-c3n[nH]c(=S)o3)c2)cc1	10.2
O=C(COC(=O)/C=C/c1ccc(Cl)cc1)NCCC1=CCCCC1	-4.53
Cc1cccc(C(=O)NCC2CCCO2)c1 (stereo unspecified)	-2.3
Cc1ccc(CNC(=O)C(=O)NCC2OCCN2S(=O)(=O)c2cccs2)cc1 (stereo unspecified)	-2.36
CCOC(=O)c1c[nH]n(-c2ccc(C)cc2)c1=O	-7.4
Cc1onc(-c2ccccc2Cl)c1C(=O)Nc1ncn[nH]1	6.99
CCOC(=O)C1CCCN(Cc2cc(Br)c(OC)cc2OC)C1 (stereo unspecified)	1.19
Cc1cc(C(=O)N(CCC#N)Cc2cccs2)no1	-6.57
CCOc1ccc(C(C)NC(=O)C2CCC2)cc1 (stereo unspecified)	1.59
COCc1nnc(SCC(=O)NCc2ccccc2)n1-c1ccccc1	-6.68
COc1ccccc1NC(=O)C1=C(C)NC2=C(C(=O)CCC2)C1c1ccc2c(c1)OCO2 (stereo unspecified)	-0.94
O=C(/C=C/c1ccc(Cl)c([N+](=O)[O-])c1)NCc1cccnc1	2.22
O=C(/C=C/c1ccc(Cl)c([N+](=O)[O-])c1)Nc1cccnc1	-11.5
Cc1nc(C(=O)Nc2ccc(F)cc2)nn1-c1ccc([N+](=O)[O-])cc1	-5.91
CCC1(C)Cc2ccccc2C(Nc2c(C)n(C)n(-c3ccccc3)c2=O)=N1 (stereo unspecified)	-6.85
Cc1nc(-c2cccc(NC(=O)C3CCCCC3)c2)cs1	-1.02
COc1cccc(-c2nc(-c3ccc4c(c3)NC(=O)CO4)cs2)c1	22.4
COc1ccccc1Nc1nc(-c2ccc3c(c2)NC(=O)CO3)cs1	-3.16
CCC(C(=O)Nc1cc(Cl)c(OC)cc1OC)c1ccccc1 (stereo unspecified)	-3.66
CC(=O)OC(C(=O)Nc1ccccc1)C(C)S(=O)(=O)c1ccccc1 (stereo unspecified)	-4.23
O=C(Nc1ccccc1Cl)O/N=C/c1ccncc1	-1.05
CC(C)C(=O)Nc1ccc(C(=O)NNC(=O)NC2CCCCC2)cc1	-3.11
COc1cccc(NC2c3ccccc3C(=O)N2Cc2ccccc2Cl)c1 (stereo unspecified)	8.87

SMILES	inhibition [%]
O=C(OCc1ccc([N+](=O)[O-])cc1)c1ccc2ccccc2n1	40.4
O=C(COC(=O)c1ccc2ccccc2n1)c1ccc(F)cc1	-7.45
O=C(O)CSc1nc2ccccc2[nH]1	-9.58
O=C(CSc1nc2ccccc2s1)N1c2ccccc2Sc2ccccc21	1.29
COc1ccc(NC(=O)COC(=O)c2cc(SC)ccc2Cl)c(OC)c1	10.1
COc1ccc(C(C)(C)C)cc1NC(=O)COC(=O)c1ncc(Cl)c(Cl)c1Cl	-2.28
O=C1c2ccc(Oc3cccc([N+](=O)[O-])c3)cc2C(=O)N1c1ccccn1	-2.15
Cc1ccc(N2C(=O)c3cccc4c([N+](=O)[O-])ccc(c34)C2=O)c2cccnc12	-2.68
O=C1c2cccc3cccc(c23)C(=O)N1Cc1cccnc1	-2.19
O=C1c2ccccc2C(=O)N1CC1CCCO1 (stereo unspecified)	-1.11
O=C1c2cccc3cccc(c23)C(=O)N1CC1CCCO1 (stereo unspecified)	0.46
O=C1c2cccc3cccc(c23)C(=O)N1c1ccccn1	2
O=C1c2ccc3c4c(ccc(c24)C(=O)N1Cc1cccnc1)C(=O)N(Cc1cccnc1)C3=O	7.76
O=C1c2cccc3c([N+](=O)[O-])ccc(c23)C(=O)N1c1nccs1	-1.82
CCOC(=O)c1[nH]c2cc(OC)c(OC)cc2c1NC(=O)CN1CCN(C)CC1	-4.7
COC(=O)CS(=O)(=O)c1ccc(C)cc1	-7.54
CCCOC(=O)c1c(NC(=O)CCCn2nc([N+](=O)[O-])cc2C)sc(C(=O)OC)c1C	-6.65
CCOP(=O)(OCC)C(Nc1cc(Cl)cc(Cl)c1)c1cccc(O)c1 (stereo unspecified)	1.6
CCO[C@@H]1OC(C(=O)Nc2ccccc2)=C[C@H](c2ccc(C(F)(F)F)cc2)[C@H]1CCCO	3.16
Cc1occc1-c1nnc(SCC(=O)c2c(N)n(Cc3ccccc3)c(=O)n(C)c2=O)n1C	4.82
CCCC(=O)Nc1ccc(C(=O)NN=C(C2CC2)C2CC2)cc1	-2.7
CCCCSc1nnc(CSc2nc3nc(C)cc(C)n3n2)o1	8.33
CCCSc1nnc(CSc2nc3nc(C)cc(C)n3n2)o1	-11.4
Cc1cc2nc(N)sc2cc1[N+](=O)[O-]	-4.98

Source: PubChem BioAssay AID1626 (SRMLSC, 2009)
